Experimental data taken from PubChem BioAssay AID2685 (National Center for Advancing Translational Sciences (NCATS), 2010).
Screen size: about 320,000 compounds; about 2,100 (0.66%) were called active. Inconclusive results (about 53%) are left out. Calls come from the whole dose curve; as a rule, active = well fitted inhibition curve with a large enough effect in the signal ratio, with a control signal flat (not every such curve was filed as active); inconclusive = small, poorly fitted or top-dose-only effect, or effect the other way, or a change in a side signal; inactive = flat fitted curve, though single readings scatter; the % refers to the signal ratio. This excerpt belongs to a sample that is enriched for actives.

Assay: qHTS Assay for Lipid Storage Modulators in Drosophila S3 Cells;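 for cell number change: cells counted by Cell Tracker Red CMTPX staining in the red channel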; for lipid storage change, negative = inhibition: % is set by controls: 0 for no effect and ±100 for the full control effect
Details: BODIPY lipid droplet fluorescence, 18-24 h, cells fed with added oleic acid; cell number change: measured here: cell count max response; series mostly up to 46.1 µM; lipid storage change, negative = inhibition: at the top concentration
In short: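 Laser-scanning cytometry quantifies lipid droplet accumulation (500–530 nm total intensity; droplet/cell object ratio) in oleic acid-fed (400 uM added) Drosophila S3 cells treated with a concentration series. 20 uM Triacsin C defined 100% inhibition.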
Potency is the fitted concentration of half-maximal effect.

| SMILES | lipid storage change, negative = inhibition | cell number change [%] | outcome | Potency |
| --- | --- | --- | --- | --- |
| N#C/C(=C\c1cccs1)C(=O)Nc1ccccn1 | -4.46% (inactive) | 9.59 |  |  |
| COc1cccc(CN2C(=O)C(C)N(C(=O)c3ccccc3)c3ccccc32)c1 (stereo unspecified) | -3.54% (inactive) | -9.22 |  |  |
| Cc1ccc(-c2ccc3nnc(SCC(=O)NCC4CCCO4)n3n2)cc1 (stereo unspecified) | -0.391% (inactive) | 7.62 |  |  |
| CCOC(=O)c1ccc(-c2ccc(/C=N/NC(=O)Cc3nnc(N)s3)o2)cc1 | 4.22% (inactive) | -10.3 |  |  |
| O=C(CSC1=NCCS1)N1CCCCCC1 |  | 0.498 |  | 4.61 µM (active) |
| O=C1NC2(Nc3ccccc31)C(=O)Nc1ccc(Br)cc12 (stereo unspecified) | -0.023% (inactive) | -0.207 |  |  |
| CC(=O)Nc1ccc(NC2=CC(=O)CC(C)(C)C2)cc1 |  |  | inactive |  |
| O=C(/C=C/c1cccs1)c1cc(Cl)ccc1O | 10.1% (inactive) | 3.94 |  |  |
| O=C(O)/C(=C\C(=O)c1ccccc1)Nc1ccccc1 | 19.7% (inactive) | 1.05 |  |  |
| O=C(Nc1ccccc1C(=O)Nc1ccccn1)c1cccc([N+](=O)[O-])c1 |  | 6.61 | inactive |  |
| O=C(CN1CCN(S(=O)(=O)c2ccccc2)CC1)NCCc1ccccc1 | 0.573% (inactive) | 12.2 |  |  |
| COc1ccc2[nH]cc(CCNC(=O)COc3cc(C)cc4oc(=O)cc(C)c34)c2c1 | -23.1% (inactive) | -0.087 |  |  |
| N#CC(C(=O)NC1CCCCC1)=C1CCCCC1 | 0.277% (inactive) | 0.427 |  |  |
| COc1cccc(/C=C2\SC(=S)N(CCC(=O)N3CCCCC3CCO)C2=O)c1 (stereo unspecified) |  | -19.7 |  | 8.2 µM (active) |
| c1ccc(C[n+]2c(-c3ccccc3)csc2Nc2ccccc2)cc1 | 1.38% (inactive) | -10.6 |  |  |
| COc1cccc(CN2CCSCC2)c1 | -2.92% (inactive) | 8.55 |  |  |
| CCc1cccc(OCC(=O)Nc2cc(S(=O)(=O)N3CCOCC3)ccc2N2CCCC2)c1 |  | -12.1 |  | 13 µM (active) |
| O=C(Nc1ccc2ccccc2c1)c1ccc(Cl)cc1 |  | -18.8 |  | 1.3 µM (active) |
| O=C(O)CN1C(=O)NC2(CCCc3ccccc32)C1=O (stereo unspecified) |  | 8.55 | inactive |  |
| COc1ccc(CN2CCN(Cc3cccc(OC)c3)C(CCO)C2)cc1 (stereo unspecified) | 15.7% (inactive) | 0.486 |  |  |
| CC(Oc1cc2oc(=O)c3c(c2cc1Cl)CCC3)C(=O)NCCN1CCOCC1 (stereo unspecified) | -12.3% (inactive) | 9.27 |  |  |
| COc1cccc(N2C(=NC(=O)CCC3CCCC3)SC3CS(=O)(=O)CC32)c1 (stereo unspecified) |  | 4.89 |  | 11.6 µM (active) |
| Cc1cc(C)nc(SCC(=O)N/N=C/c2cccc([N+](=O)[O-])c2)n1 | 5.85% (inactive) | 0.279 |  |  |
| CCC(=O)Nc1c2c(nn1-c1ccc(OC)cc1)CS(=O)C2 (stereo unspecified) | -15% (inactive) | -17 |  |  |

| SMILES | lipid storage change, negative = inhibition | cell number change [%] | outcome | Potency |
| --- | --- | --- | --- | --- |
| CC1CCN(C(CNS(=O)(=O)c2ccccc2)c2ccccc2)CC1 (stereo unspecified) |  | 12.1 |  | 0.461 µM (active) |
| CCOc1ccc(Cl)cc1S(=O)(=O)N1CCCC1 |  | 23.3 | inactive |  |
| N#C/C(C(=O)Oc1ccccc1)=C1\C=Cc2ccccc2N1 | -11.1% (inactive) | -1.92 |  |  |
| COc1ccc(NC(=O)CCn2c(=O)c3cccn3c3ccccc32)cc1 |  | -20.6 | inactive |  |
| O=C(Nc1cccc(C(F)(F)F)c1)c1cccnc1N1CCCC1 |  |  | inactive |  |
| CN(C)c1ccc(C(=S)N2CCN(Cc3ccccc3)CC2)cc1 | 10.1% (inactive) | -4.36 |  |  |
| Cc1ccc(NC(=O)OCc2cc(-c3ccccc3)on2)cc1 | 23.7% (inactive) | 4.96 |  |  |
| O=C(Nc1ccc(C(F)(F)F)cc1)c1cccc(-n2cnnn2)c1 | 19% (inactive) | 8.84 |  |  |
| Cn1ncc(N=Cc2ccccc2[N+](=O)[O-])c1C(N)=O | 12.9% (inactive) | -4.8 |  |  |
| O=c1oc(-c2cccs2)nc2sc3c(c12)CCCCC3 |  | 7.26 | inactive |  |
| O=C(Nc1cc(C(=O)N2CCN(c3ccccc3O)CC2)ccc1Cl)c1cccs1 | 0.607% (inactive) | 5.21 |  |  |
| Cc1ccc(CCNC(=O)CCNS(=O)(=O)c2ccc3c(c2)oc(=O)n3C)cc1 | 9.42% (inactive) | 0.906 |  |  |
| CN(C)c1nc(N(C)C)nc(N2CCCCC2)n1 | 21% (inactive) | 10.3 |  |  |
| Cc1ccc(NC(=O)CN2C(=O)CSC2=O)cc1 |  | -1.37 | inactive |  |
| CC(=O)CC(=O)Nc1cccc2c1CCCC2 |  | 2.07 |  | 0.58 µM (active) |
| Cn1c(SCC(=O)N2CCc3ccccc3C2)nnc1-c1ccncc1 |  | 6.69 | inactive |  |
| COc1ccc2c(COC(=O)CNS(=O)(=O)c3ccc(C)c(C)c3)cc(=O)oc2c1 |  |  | inactive |  |
| CCCCCCCCOC(=O)C[N+](C)(C)C/C=C(/C)Cl | 9.71% (inactive) | 5.17 |  |  |
| O=C(CC(=O)Nc1ccccn1)Nc1ccccn1 |  | 4.61 | inactive |  |
| O=S1(=O)c2ccccc2Nc2ccccc21 | -5.34% (inactive) | 5.2 |  |  |
| CCCn1c(C)cc(C(=O)COc2ccc(S(=O)(=O)N(CC)CC)cc2[N+](=O)[O-])c1C |  | -12.5 |  | 25.9 µM (active) |
| COc1ccc(NC(=O)CN(c2ccc([N+](=O)[O-])cc2)S(=O)(=O)c2ccccc2)c(OC)c1 | 5.04% (inactive) | -1.88 |  |  |
| CCOc1nc(SC(C(C)=O)C(=O)Nc2ccccc2)nc(N(C)C)n1 (stereo unspecified) | 3.93% (inactive) | -9.19 |  |  |
